From PubChem BioAssay (NCATS)
Several values for one entry are separate records, joined by “and”; a condition that tells them apart may be missing. Equal values may be shown once. Inconclusive results are not listed. Activity calls are given as the source filed them. Calls follow the shape of the dose curve; as a rule, active = well fitted cell-killing curve with a large enough effect; inconclusive = small, poorly fitted or top-dose-only effect; inactive = flat fitted curve, though single readings scatter.

Experiments:
[1] = MultiTox-Fluor Cytotoxicity Assay - LYMP1-003 - Live Cells (AID 962);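 also: cells exposed to compound for 16 hours at 37 °C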
Summary of the method: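 Cells plated at 2500 per well and incubated 5 hr; compounds added and incubated 16 hr at 37 C; MultiTox-Fluor reagent added for 60 min at room temperature; fluorescence of liberated AFC measured at 405/510 nm.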

[2] = Cell Viability - LYMP1-003 - Assay at 40 hr (AID 964); also: nearly all actives have a fitted effect of over 60% in size
Summary of the method: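 This qHTS cytotoxicity screen treats human lymphoblastoid cells (LYMP1-003) with compounds for 40 hr and quantifies cellular ATP via luciferase luminescence.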

[3] = Cell Viability - LYMP2-009 (AID 968);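 also: cells exposed to compound for 24 h at 37 °C; nearly all actives have a fitted effect of over 55% in size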
[4] = Cell Viability - LYMP2-011 (AID 969); also: nearly all actives have a fitted effect of over 60% in size
Summary of the method: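 Acute toxicity is scored as a concentration-dependent drop in intracellular ATP of a human lymphoblastoid line after 24 hr treatment. Values are AC50s modeled with the Hill equation.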

[5] = Cell Viability - LYMP2-013 (AID 970);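 also: cells exposed to compound for 24 h at 37 °C; nearly all actives have a fitted effect of over 55% in size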
Summary of the method: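 Acute toxicity was measured in human lymphoblastoid cells (2500/well) exposed to compound titrations for 24 hr, with ATP luminescence (CellTiter-Glo) as read-out and AC50 fitted by Hill equation.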

[6] = Cell Viability - LYMP2-017 (AID 972);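 also: cells exposed to compound for 24 hours at 37 °C; nearly all actives have a fitted effect of over 55% in size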
Summary of the method: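 Steps: plate 2500 lymphoblastoid cells per well; incubate 5 hr at 37 C; add compound across a concentration series and incubate 24 hr at 37 C; add CellTiter-Glo and read luminescence after 30 min at room temperature; fit Hill curves for AC50.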

[7] = Cell Viability - LYMP2-019 (AID 973);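 also: cells exposed to compound for 24 h at 37 °C; nearly all actives have a fitted effect of over 55% in size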
Summary of the method: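 Cells plated at 2500/well and allowed 5 hr at 37 C before compound addition. After 24 hr incubation, CellTiter-Glo reagent was added, plates sat 30 min at room temperature, and luminescence was recorded.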

[8] = Cell Viability - LYMP2-021 (AID 974)
Summary of the method: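 Concentration-response cytotoxicity in a human lymphoblastoid line: 24 hr treatment at 37 C in complete culture medium, tetraoctylammonium bromide as positive control, luminescent ATP quantitation as viability measure.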

[9] = Cell Viability - LYMP2-025 (AID 976);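 also: cells exposed to compound for 24 h at 37 °C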
Summary of the method: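 In qHTS format, LYMP2-025 lymphoblastoid cells in complete culture medium received compound for 24 hr; ATP-based CellTiter-Glo signal gave viability, with AC50 derived by Hill equation.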

[10] = Cell Viability - LYMP2-007 (AID 979);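 also: cells exposed to compound for 24 h before reading; nearly all actives have a fitted effect of over 60% in size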
Summary of the method: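 Acute toxicity is scored as a concentration-dependent fall in intracellular ATP in human lymphoblastoid cells treated 24 hr at 37 C, measured by luciferase luminescence; Hill-equation modelling yields AC50.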

[11] = Cell Viability - LYMP2-008 (AID 980); also: nearly all actives have a fitted effect of over 60% in size
Summary of the method: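 Acute cytotoxicity is scored as concentration-dependent loss of cellular ATP in a human lymphoblastoid line after 24 hr treatment at 37 C. ATP is quantified by luciferase luminescence.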

[12] = Cell Viability - LYMP2-010 (AID 981)
Summary of the method: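 Acute toxicity is scored as a concentration-dependent loss of cellular ATP in human lymphoblastoid cells after 24 hr compound exposure in complete medium. Tetraoctylammonium bromide is the positive control.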

[13] = Cell Viability - LYMP2-014 (AID 983);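 also: cells exposed to compound for 24 h at 37 °C; nearly all actives have a fitted effect of over 50% in size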
Summary of the method: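 Decrease in intracellular ATP after 24 hr treatment at 37 C, measured by luciferase luminescence, indicated cytotoxicity. Concentration-response data were fitted with the standard Hill equation to give AC50.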

[14] = Cell Viability - LYMP2-018 (AID 985);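 also: compound exposure lasted 24 hr at 37 °C; nearly all actives have a fitted effect of over 50% in size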
Summary of the method: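 Acute cytotoxicity is scored as a concentration-dependent drop in intracellular ATP after 24 hr exposure of the lymphoblastoid line in complete culture medium, measured by luciferase luminescence. Potency is expressed as AC50 from Hill modelling.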

[15] = Cell Viability - LYMP2-020 (AID 986)
Summary of the method: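 Acute cytotoxicity in a human lymphoblastoid line is scored as a concentration-dependent fall in cellular ATP after 24 hr at 37 C in complete medium. The positive control is tetraoctylammonium bromide, and potency is given as Hill-fit AC50.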

[16] = Cell Viability - LYMP2-022 (AID 987); also: nearly all actives have a fitted effect of over 55% in size
Summary of the method: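 Acute toxicity in a human lymphoblastoid line is scored as decreased intracellular ATP after 24 hr compound treatment at 37 C. ATP is measured by CellTiter-Glo luminescence; curves are fitted with the Hill equation to give AC50.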

[17] = Cell Viability - LYMP2-024 (AID 988); also: nearly all actives have a fitted effect of over 60% in size
Summary of the method: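 Acute toxicity is measured as concentration-dependent loss of intracellular ATP in a human lymphoblastoid line treated 24 hours at 37 C. Luciferase luminescence quantifies ATP; AC50 values come from standard Hill-equation modelling.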

[18] = Cell Viability - LYMP2-026 (AID 989);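 also: cells exposed to compound for 24 h at 37 °C; nearly all actives have a fitted effect of over 50% in size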
Summary of the method: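 Concentration-dependent loss of intracellular ATP in human lymphoblastoid cells after 24 hr at 37 C, quantified by luciferase luminescence. AC50 derived from standard Hill equation.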

[19] = Cell Viability - LYMP1-002 - Assay at 24 hr (AID 993)
Summary of the method: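 qHTS, LYMP1-002 lymphoblastoid, 24 h cpd, 37 C, CellTiter-Glo ATP luminescence; AC50 via Hill eq.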

[20] = Cell Viability - LYMP1-002 - Assay at 40 hr (AID 994); also: nearly all actives have a fitted effect of over 60% in size
Summary of the method: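 Viability in the human lymphoblastoid line was measured as intracellular ATP via CellTiter-Glo after 40 hr compound exposure. Tetraoctylammonium bromide served as positive control.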

Measured: Potency
Potency is read from the fitted curve at half-maximal effect.

CCO
inactive: all assays above

O=NO
inactive: all assays above

C=CC(=O)OCCOCCOCCOCCOC(=O)C=C
active: [1] 25.1 µM and 31.6 µM | [2] 12.6 µM and 31.6 µM | [3] 15.8 µM | [4] 20 µM and 25.1 µM | [5] 20 µM and 25.1 µM | [6] 20 µM | [7] 25.1 µM and 31.6 µM | [8] 15.8 µM | [9] 25.1 µM | [10] 20 µM | [11] 25.1 µM | [12] 15.8 µM | [13] 20 µM and 25.1 µM | [14] 15.8 µM | [15] 12.6 µM and 15.8 µM | [16] 12.6 µM | [17] 12.6 µM and 15.8 µM | [18] 15.8 µM and 20 µM | [19] 25.1 µM | [20] 20 µM and 25.1 µM

COC(=O)c1ccc(C)cc1
inactive: all assays above

CCC(C)c1ccccc1O (stereo not given)
inactive: all assays above

O=C(O)c1ccc(O)cc1O
inactive: all assays above

CCCCCCCCCCCCCCC1CO1 (stereo not given)
inactive: all assays above

COc1ccc2nc(N)sc2c1
inactive: all assays above

Cc1ccc([N+](=O)[O-])c(C)c1
inactive: all assays above

c1ccccc1
inactive: all assays above
